From PMC7862700, “An all-to-all approach to the identification of sequence-specific readers for epigenetic DNA modifications on cytosine” come the findings set out here.

What all share (experiment): DAPPL (digital affinity profiling via proximity ligation, sequencing); 10 mM Tris-HCl pH 7.5, 50 mM NaCl, 1 mM DTT, 4% glycerol, room temperature, 30 min; GST-TFs on glutathione beads, 16-mer random dsDNA library, 0.1% formaldehyde crosslink after washing; high values mean tight binding
One experiment deals with T1, FEV (Homo sapiens, UniProt Q99581 1-238).
T1 sequence: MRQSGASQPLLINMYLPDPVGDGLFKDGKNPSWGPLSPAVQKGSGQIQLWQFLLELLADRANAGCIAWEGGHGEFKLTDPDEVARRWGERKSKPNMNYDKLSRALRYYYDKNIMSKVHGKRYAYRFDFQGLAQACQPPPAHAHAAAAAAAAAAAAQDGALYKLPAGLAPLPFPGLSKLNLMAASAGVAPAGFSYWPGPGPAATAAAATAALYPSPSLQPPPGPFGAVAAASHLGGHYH
The following applies: protein: recombinant; tags: N-terminal GST; dsDNA, one strand shown. A digest of the protocol: (§1)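 Pools of DNA-barcoded human transcription factors, expressed in yeast as GST fusions on glutathione beads and combined with a tag-only sample, were incubated with 200 nmole of a 16-mer random double-stranded DNA library. Incubation took 30 min at room temperature in Tris/NaCl/DTT/glycerol buffer and was followed by washing, 0.1% formaldehyde crosslinking, proximity ligation (BsaI/T4 ligase, 1 h, 37 °C), PCR amplification and sequencing on an Illumina NextSeq500. Binding signal is the ratio of a hexamer's read frequency for a factor to its frequency for the tag-only sample.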

The target of another experiment is ETV5 (Homo sapiens, UniProt P41161 1-510). Conditions: protein: recombinant; tags: N-terminal GST; dsDNA, one strand shown. In short, it runs like this: as §1
The target of a further experiment is HSF1 (Homo sapiens, UniProt Q00613 1-529). The following applies: protein: recombinant; tags: N-terminal GST; chain copies: 3; dsDNA, one strand shown. A digest of the protocol:
as §1

Another experiment has as its target T2, SPIC (Homo sapiens, UniProt Q8N5J4 1-248).
T2 sequence: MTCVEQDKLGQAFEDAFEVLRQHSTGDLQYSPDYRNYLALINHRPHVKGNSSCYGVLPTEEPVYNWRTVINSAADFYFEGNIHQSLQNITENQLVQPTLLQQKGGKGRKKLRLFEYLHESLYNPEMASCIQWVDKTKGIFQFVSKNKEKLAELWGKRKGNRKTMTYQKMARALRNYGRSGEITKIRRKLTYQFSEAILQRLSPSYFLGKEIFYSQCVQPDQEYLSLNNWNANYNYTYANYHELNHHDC
Conditions: protein: recombinant; tags: N-terminal GST; dsDNA, one strand shown. In short, it runs like this: as §1

In a further experiment the target is ELF4 (Homo sapiens, UniProt Q99607 1-663). The following applies: protein: recombinant; tags: N-terminal GST; dsDNA, one strand shown. A digest of the protocol: as §1
A further experiment concerns the target T3, ELK4 (Homo sapiens, UniProt P28324-2 1-405).
T3 sequence: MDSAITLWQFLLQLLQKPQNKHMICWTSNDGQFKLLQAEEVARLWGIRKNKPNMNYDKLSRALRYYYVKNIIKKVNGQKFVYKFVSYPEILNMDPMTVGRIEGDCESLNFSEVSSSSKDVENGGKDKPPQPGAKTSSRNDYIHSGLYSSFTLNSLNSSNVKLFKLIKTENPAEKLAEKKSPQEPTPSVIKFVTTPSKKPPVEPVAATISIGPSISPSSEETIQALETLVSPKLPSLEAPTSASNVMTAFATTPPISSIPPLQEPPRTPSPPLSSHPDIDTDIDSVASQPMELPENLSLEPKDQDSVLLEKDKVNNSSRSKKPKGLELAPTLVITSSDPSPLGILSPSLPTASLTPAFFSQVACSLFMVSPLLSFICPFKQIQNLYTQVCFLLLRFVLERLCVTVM
The following applies: protein: recombinant; tags: N-terminal GST; dsDNA, one strand shown. A digest of the protocol:
as §1

Another experiment has as its target T4, ETV2 (Homo sapiens, UniProt O00321 1-342).
T4 sequence: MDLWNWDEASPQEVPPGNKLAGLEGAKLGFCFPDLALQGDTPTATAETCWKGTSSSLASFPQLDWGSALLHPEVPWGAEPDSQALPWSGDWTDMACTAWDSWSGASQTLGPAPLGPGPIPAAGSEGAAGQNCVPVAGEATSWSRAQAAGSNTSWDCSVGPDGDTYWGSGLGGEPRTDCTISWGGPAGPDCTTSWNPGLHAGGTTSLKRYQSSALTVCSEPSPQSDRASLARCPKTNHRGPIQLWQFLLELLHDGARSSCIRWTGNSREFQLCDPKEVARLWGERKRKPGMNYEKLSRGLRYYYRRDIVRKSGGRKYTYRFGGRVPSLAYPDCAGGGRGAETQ
Conditions: protein: recombinant; tags: N-terminal GST; dsDNA, one strand shown. A digest of the protocol: as §1

A further experiment deals with T5, ELF3 (Homo sapiens, UniProt P78545 1-371).
T5 sequence: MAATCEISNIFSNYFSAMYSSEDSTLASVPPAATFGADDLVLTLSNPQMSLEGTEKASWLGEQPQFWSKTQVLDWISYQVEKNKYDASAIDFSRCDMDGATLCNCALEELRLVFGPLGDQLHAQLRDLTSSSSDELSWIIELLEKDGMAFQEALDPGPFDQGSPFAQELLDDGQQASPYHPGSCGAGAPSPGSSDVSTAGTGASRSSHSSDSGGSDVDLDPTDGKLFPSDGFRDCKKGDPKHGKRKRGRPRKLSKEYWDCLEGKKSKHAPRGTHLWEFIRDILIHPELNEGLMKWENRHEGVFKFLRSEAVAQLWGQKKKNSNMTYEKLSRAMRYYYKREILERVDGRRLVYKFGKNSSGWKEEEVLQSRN
Conditions: protein: recombinant; tags: N-terminal GST; dsDNA, one strand shown. In short, it runs like this:
as §1

A further experiment has as its target CRX (Homo sapiens, UniProt O43186 1-299). The following applies: protein: recombinant; tags: N-terminal GST; dsDNA, one strand shown. In short, it runs like this: as §1
The next experiment addresses ETV1 (Homo sapiens, UniProt P50549 1-477). The following applies: protein: recombinant; tags: N-terminal GST; dsDNA, one strand shown. A digest of the protocol:
as §1

For the next experiment, the target named is T6, ERF (Homo sapiens, UniProt P50548 1-548).
T6 sequence: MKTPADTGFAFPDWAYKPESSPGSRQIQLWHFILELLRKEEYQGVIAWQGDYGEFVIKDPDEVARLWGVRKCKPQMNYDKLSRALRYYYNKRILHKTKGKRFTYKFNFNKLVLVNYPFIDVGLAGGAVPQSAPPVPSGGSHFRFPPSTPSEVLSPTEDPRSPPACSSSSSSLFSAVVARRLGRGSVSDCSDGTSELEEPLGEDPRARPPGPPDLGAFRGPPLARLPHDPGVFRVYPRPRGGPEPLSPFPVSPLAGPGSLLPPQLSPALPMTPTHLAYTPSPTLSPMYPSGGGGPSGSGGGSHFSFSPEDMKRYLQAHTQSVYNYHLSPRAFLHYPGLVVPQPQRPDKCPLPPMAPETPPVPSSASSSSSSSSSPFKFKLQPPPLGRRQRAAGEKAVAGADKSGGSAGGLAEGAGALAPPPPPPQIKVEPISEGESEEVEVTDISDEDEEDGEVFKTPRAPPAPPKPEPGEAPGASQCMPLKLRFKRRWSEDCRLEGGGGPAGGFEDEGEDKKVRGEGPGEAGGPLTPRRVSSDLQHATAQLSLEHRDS
The following applies: protein: recombinant; tags: N-terminal GST; dsDNA, one strand shown. A digest of the protocol: as §1

Another experiment concerns the target T7, ETV3L (Homo sapiens, UniProt Q6ZN32 1-361).
T7 sequence: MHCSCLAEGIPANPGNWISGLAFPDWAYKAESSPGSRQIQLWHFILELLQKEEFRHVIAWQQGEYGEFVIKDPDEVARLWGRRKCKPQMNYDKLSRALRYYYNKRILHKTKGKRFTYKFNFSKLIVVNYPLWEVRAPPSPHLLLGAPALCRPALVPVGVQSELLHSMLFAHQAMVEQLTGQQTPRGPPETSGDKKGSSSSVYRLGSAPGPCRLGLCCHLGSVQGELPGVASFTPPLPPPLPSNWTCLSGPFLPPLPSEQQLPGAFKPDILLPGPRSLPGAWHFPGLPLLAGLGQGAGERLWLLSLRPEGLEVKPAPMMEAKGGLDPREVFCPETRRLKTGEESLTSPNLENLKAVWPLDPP
The following applies: protein: recombinant; tags: N-terminal GST; dsDNA, one strand shown. A digest of the protocol:
as §1

A further experiment deals with T8, ETS2 (Homo sapiens, UniProt P15036 1-469).
T8 sequence: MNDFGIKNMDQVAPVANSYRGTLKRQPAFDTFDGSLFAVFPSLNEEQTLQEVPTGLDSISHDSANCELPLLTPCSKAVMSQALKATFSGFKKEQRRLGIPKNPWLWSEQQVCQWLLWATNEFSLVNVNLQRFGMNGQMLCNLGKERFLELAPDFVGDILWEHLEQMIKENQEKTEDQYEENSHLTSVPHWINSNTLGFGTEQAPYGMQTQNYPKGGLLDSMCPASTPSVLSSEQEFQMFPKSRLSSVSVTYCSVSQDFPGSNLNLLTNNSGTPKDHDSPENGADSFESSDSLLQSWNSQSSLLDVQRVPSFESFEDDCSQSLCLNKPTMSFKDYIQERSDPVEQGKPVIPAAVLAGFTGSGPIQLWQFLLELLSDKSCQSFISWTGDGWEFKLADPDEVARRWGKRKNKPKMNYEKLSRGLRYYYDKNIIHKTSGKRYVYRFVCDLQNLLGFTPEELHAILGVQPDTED
The following applies: protein: recombinant; tags: N-terminal GST; dsDNA, one strand shown. A digest of the protocol:
as §1

The next experiment has as its target T9, SPDEF (Homo sapiens, UniProt O95238 1-335).
T9 sequence: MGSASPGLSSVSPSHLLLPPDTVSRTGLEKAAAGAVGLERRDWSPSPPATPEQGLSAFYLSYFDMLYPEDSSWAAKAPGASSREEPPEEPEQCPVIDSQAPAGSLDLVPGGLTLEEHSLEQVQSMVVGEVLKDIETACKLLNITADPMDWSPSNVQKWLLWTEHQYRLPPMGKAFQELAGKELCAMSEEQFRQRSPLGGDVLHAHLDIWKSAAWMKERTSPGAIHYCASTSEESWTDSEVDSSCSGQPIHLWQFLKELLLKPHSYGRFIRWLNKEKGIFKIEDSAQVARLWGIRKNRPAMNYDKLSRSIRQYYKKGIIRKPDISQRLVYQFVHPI
Conditions: protein: recombinant; tags: N-terminal GST; dsDNA, one strand shown. A digest of the protocol: as §1

In a further experiment the target is T10, ETV7 (Homo sapiens, UniProt Q9Y603 1-341).
T10 sequence: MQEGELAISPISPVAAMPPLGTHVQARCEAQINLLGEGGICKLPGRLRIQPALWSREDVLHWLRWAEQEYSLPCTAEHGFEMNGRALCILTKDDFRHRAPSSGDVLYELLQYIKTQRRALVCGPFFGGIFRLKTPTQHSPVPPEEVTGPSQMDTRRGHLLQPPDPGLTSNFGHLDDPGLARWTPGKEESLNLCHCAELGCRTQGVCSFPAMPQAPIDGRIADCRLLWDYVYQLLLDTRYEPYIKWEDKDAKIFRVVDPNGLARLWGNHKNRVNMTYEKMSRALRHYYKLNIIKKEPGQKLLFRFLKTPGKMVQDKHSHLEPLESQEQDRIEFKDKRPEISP
Conditions: protein: recombinant; tags: N-terminal GST; dsDNA, one strand shown. In short, it runs like this:
as §1

The target of the next experiment is T11, ELF5 (Homo sapiens, UniProt Q9UKW6-2 1-255).
T11 sequence: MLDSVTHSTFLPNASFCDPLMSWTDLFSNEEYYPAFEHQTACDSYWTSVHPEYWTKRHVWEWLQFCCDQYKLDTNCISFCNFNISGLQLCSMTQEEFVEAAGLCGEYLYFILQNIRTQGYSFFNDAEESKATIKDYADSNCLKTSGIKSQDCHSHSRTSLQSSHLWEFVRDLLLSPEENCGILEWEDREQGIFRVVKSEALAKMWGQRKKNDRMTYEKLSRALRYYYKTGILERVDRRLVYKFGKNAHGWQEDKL
Conditions: protein: recombinant; tags: N-terminal GST; dsDNA, one strand shown. A digest of the protocol:
as §1

A further experiment concerns the target T12, ETV3 (Homo sapiens, UniProt P41162-2 1-143).
T12 sequence: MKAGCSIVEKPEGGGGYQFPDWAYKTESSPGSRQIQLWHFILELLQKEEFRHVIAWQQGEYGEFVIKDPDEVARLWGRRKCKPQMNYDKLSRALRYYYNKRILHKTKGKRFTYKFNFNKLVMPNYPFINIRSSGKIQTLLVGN
The following applies: protein: recombinant; tags: N-terminal GST; dsDNA, one strand shown. In short, it runs like this: as §1

The next experiment concerns the target ETV6 (Homo sapiens, UniProt P41212 1-452). Conditions: protein: recombinant; tags: N-terminal GST; dsDNA, one strand shown. In short, it runs like this: as §1

Sequence of ETV1 (P50549 whole entry): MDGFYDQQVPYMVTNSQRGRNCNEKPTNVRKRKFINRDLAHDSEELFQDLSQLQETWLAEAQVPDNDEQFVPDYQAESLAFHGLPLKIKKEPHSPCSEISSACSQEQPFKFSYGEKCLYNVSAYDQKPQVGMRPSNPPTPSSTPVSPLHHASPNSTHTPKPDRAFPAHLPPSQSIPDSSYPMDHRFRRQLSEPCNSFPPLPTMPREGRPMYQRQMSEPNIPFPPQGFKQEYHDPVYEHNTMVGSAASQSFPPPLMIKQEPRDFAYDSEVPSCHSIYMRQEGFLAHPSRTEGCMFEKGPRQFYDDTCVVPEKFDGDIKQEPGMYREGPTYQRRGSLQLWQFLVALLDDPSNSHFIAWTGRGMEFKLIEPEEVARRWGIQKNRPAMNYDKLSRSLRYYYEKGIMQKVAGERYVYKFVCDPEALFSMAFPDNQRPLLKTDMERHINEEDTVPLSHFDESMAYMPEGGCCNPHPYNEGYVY
Sequence of CRX (O43186 whole entry): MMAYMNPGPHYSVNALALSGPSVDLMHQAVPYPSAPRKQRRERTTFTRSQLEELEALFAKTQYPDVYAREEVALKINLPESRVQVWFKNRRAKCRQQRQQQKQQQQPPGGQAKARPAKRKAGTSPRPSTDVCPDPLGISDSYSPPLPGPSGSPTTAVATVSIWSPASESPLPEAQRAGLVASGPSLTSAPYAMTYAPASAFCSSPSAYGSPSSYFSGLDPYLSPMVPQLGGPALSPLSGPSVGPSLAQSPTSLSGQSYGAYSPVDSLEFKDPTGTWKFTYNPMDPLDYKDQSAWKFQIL
Sequence of ELF4 (Q99607 whole entry): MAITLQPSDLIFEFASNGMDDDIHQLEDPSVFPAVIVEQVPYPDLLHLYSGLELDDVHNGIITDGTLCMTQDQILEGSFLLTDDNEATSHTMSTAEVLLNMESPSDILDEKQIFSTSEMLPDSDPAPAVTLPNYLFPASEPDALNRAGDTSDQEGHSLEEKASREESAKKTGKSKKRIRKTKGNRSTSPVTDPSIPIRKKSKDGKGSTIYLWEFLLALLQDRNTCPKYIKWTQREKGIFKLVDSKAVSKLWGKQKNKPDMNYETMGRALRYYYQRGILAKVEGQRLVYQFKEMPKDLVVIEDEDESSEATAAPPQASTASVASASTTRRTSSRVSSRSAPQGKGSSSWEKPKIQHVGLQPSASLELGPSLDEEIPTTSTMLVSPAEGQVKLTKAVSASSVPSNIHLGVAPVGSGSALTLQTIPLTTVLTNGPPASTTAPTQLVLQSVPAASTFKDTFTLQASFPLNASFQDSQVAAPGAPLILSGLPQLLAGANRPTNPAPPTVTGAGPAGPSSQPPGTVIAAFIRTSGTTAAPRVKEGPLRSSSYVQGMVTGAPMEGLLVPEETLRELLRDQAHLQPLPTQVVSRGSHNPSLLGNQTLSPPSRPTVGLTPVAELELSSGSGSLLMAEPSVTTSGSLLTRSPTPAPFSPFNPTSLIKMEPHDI
Sequence of ETV6 (P41212 whole entry): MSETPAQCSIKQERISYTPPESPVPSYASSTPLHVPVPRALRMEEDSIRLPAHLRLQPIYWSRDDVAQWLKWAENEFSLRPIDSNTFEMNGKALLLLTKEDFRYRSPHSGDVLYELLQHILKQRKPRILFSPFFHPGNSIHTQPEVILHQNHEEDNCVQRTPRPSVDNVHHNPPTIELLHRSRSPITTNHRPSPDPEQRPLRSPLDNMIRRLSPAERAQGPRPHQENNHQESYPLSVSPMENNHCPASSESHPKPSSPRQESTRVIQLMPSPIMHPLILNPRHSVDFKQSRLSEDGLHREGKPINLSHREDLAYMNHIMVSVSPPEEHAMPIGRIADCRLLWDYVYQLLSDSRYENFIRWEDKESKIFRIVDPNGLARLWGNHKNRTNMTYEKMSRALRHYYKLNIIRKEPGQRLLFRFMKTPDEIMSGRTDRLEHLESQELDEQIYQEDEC
Sequence of HSF1 (Q00613 whole entry): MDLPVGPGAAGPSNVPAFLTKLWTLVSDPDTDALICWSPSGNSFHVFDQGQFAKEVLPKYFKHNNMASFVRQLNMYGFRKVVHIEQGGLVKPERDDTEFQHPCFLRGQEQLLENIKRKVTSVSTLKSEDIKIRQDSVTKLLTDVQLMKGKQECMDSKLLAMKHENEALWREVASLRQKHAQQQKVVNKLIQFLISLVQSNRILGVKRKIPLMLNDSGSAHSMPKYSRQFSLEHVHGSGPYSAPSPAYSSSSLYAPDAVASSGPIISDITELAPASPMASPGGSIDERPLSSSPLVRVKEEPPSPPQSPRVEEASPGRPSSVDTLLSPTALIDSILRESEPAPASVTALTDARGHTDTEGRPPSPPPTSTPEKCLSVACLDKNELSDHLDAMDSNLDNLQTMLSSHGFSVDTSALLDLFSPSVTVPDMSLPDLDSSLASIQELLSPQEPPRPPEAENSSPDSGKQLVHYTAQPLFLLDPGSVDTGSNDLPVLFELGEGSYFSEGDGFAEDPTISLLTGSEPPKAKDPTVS
Sequence of ETV5 (P41161 whole entry): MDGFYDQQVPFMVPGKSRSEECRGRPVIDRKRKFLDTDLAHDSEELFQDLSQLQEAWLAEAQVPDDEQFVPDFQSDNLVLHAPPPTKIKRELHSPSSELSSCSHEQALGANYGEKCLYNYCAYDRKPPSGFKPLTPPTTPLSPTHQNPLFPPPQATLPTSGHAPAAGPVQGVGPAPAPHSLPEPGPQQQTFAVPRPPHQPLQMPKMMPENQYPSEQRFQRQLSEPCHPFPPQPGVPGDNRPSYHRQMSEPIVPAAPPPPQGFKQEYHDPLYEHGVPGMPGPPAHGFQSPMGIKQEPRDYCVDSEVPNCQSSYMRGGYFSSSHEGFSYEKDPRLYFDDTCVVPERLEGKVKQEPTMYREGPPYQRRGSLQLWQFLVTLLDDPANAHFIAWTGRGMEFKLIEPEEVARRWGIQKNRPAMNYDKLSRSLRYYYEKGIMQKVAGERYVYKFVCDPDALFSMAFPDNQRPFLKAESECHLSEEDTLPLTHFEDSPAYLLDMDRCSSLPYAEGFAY

For the sequence CTCTTG, the binding signal was 1.34 fold enrichment (6-mer frequency, TF over GST control) in the experiment with FEV; 1.41 fold enrichment (6-mer frequency, TF over GST control) with ETV5; 1.24 fold enrichment (6-mer frequency, TF over GST control) in the experiment with HSF1; 1.35 fold enrichment (6-mer frequency, TF over GST control) with SPIC; 1.42 fold enrichment (6-mer frequency, TF over GST control) in the experiment with ELF4; 1.52 fold enrichment (6-mer frequency, TF over GST control) in the experiment with ELK4. Besides, the binding signal with ETV2 was 1.36 fold enrichment (6-mer frequency, TF over GST control); with ELF3, 1.22 fold enrichment (6-mer frequency, TF over GST control); with CRX, 1.21 fold enrichment (6-mer frequency, TF over GST control); in the experiment with ETV1, 1.41 fold enrichment (6-mer frequency, TF over GST control); in the experiment with ERF it was 1.53 fold enrichment (6-mer frequency, TF over GST control); with ETV3L it was 1.42 fold enrichment (6-mer frequency, TF over GST control). In addition, the binding signal in the experiment with ETS2 was 1.23 fold enrichment (6-mer frequency, TF over GST control); with SPDEF it was 1.26 fold enrichment (6-mer frequency, TF over GST control); with ETV7, 1.27 fold enrichment (6-mer frequency, TF over GST control); with ELF5, 1.43 fold enrichment (6-mer frequency, TF over GST control); with ETV3 it was 1.35 fold enrichment (6-mer frequency, TF over GST control); with ETV6, 1.2 fold enrichment (6-mer frequency, TF over GST control).
